# Data: PubChem BioAssay (NCI)
# This is part of a sample that, as a whole, favours compounds with a hit. Of some 83,000 tested, about 20% had one in any assay.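 Interpretation: 100, growth as untreated; towards 0, rising growth inhibition; 0, no net growth; 0 to -100, cell death. Compounds scoring below 10 were considered active.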 A number with no mark means an inactive call. Activity calls are given as the source filed them.
# System: NCI-H23 lung
# Experiment: NCI-60 one-dose screen, 48 h (100 = growth as untreated, 0 = no growth, -100 = all killed)
# Settings: 10 µM unless noted
row,SMILES,growth
1,O=C(CCl)c1ccc([N+](=O)[O-])o1,5.38% (active)
2,CCCCCSC1C2C(=O)C(Br)=CC13CCNc1c(O)c4c5c(c13)=[N+]2CCC=5C=N4 (configuration not stated),-17.1% (active)
3,COc1ccc(C/C(C)=C(\c2ccc(OCCN3CCOCC3)cc2)c2ccc(OC(=O)Cc3ccccc3)cc2)cc1,-18.3% (active)
4,Cn1cc(-c2csc(-c3cn(CCCCN4CCCCC4)c4ccc(F)cc34)n2)c2cccnc21,79.8%
5,COc1ccc2c(c1)c(-c1nc(-c3cn(C)c4ncccc34)cs1)cn2CCCCN1CCCCC1,15.3%
6,C[n+]1c(/C=C/c2ccc(N(CCCl)CCCl)cc2)sc2ccccc21,44.9%
7,C=CC[Se]C(=O)c1ccccc1OC(C)=O,-21.6% (active)
8,CC(=O)OC1CCC2C3CCC4=C/C(=N/OC(=O)c5ccc(N(CCCl)CCCl)cc5)CCC4(C)C3CC(C)C12 (configuration not stated),69.7%
9,CCCCCCCC[n+]1ccc2ccccc2c1,36.5%
10,Cn1cccc1C1CC(=O)N(CCC[Se]C#N)C1=O (configuration not stated),-25.4% (active)
11,C[Se]C(=O)c1ccccc1OC(C)=O,53.9%
12,O=C1Nc2ccccc2C2c3cccn3-c3ccccc3CN12 (configuration not stated),70.6%
13,CCOC(=O)[C@@H](C)C[C@H](Cc1ccccc1)NC(=O)c1csc([C@@H](C[C@H](C(C)C)N(C)C(=O)[C@H](CCC(C)C)NC(=O)[C@H]2CCCCN2C)OC(C)=O)n1,25.3%
14,COC(=O)[C@H](C[C@H](Cc1ccccc1)NC(=O)c1csc([C@@H](C[C@H](C(C)C)N(C)C(=O)[C@@H](NC(=O)[C@H]2CCCCN2C)C(C)C)OC(C)=O)n1)NC(=O)OCc1ccccc1,30.2% [8.5 µM]
15,CC1(C)N=C(N)N=C(N)N1c1ccc(OCCCNC(=O)Nc2ccc(S(=O)(=O)F)cc2)c(Cl)c1,27.3%
16,O=C(CN1CCN(C(=O)c2ccco2)CC1)Nc1ccc(Cl)cc1C(=O)c1ccccc1Cl,85.3%
17,Cc1cc(N(CCCl)CCCl)ccc1C=Nc1ccccc1-c1ccccc1,60.8%
18,Cn1cc(-c2csc(-c3cn(CCN4CCOCC4)c4ccccc34)n2)c2cccnc21,62.6%
19,CCOC(=O)[C@@H](C)C[C@H](Cc1ccccc1)NC(=O)c1csc([C@@H](C[C@H](C(C)C)N(C)C(=O)[C@H](CC)NC(=O)[C@H]2CCCCN2C)OC(C)=O)n1,28.4%

row,SMILES,growth
1,ClC1=C(Cl)C(Cl)(C2(Cl)C(Cl)=C(Cl)C(Cl)=C2Cl)C(Cl)=C1Cl,-14.4% (active)
2,O=C([O][Hg][CH2]C1OCCOC1[CH2][Hg][O]C(=O)c1ccccc1)c1ccccc1 (configuration not stated),46.7%
3,COc1ccc([As]=[As]c2ccc(OC)c(NCS(=O)(=O)O)c2)cc1NCS(=O)(=O)O (configuration not stated),23.3%
4,[Cl][Hg][n]1c(-c2ccco2)nc2ccccc21,99%
5,CCC[CH2][Sn]([CH2]CCC)([CH2]CCC)[O]c1ccc(Cl)cc1Cl,-87.2% (active)
6,NC(CCl)CCl,104%
7,CN1CCC(c2c[nH]c3ccccc23)C1 (configuration not stated),88.9%
8,CCCCCCCCCCCCCCCCCC1OC[C@@H](COC(=O)O[C@@H](C(=O)O[C@H]2C[C@@]3(O)[C@@H](OC(=O)c4ccccc4)[C@@H]4[C@]5(OC(C)=O)CO[C@@H]5C[C@H](O)[C@@]4(C)C(=O)[C@H](OC(C)=O)C(=C2C)C3(C)C)[C@@H](NC(=O)c2ccccc2)c2ccccc2)O1 (some centres not stated),54.2%
9,CC1=C([Te]c2ccc(O)cc2)C(=O)c2ccccc2C1=O,-19.6% (active)
10,O=C1NC(=O)C(=Cc2cn(CCCCCCn3c4ccccc4c(=O)c4ccccc43)c3ccccc23)C(=O)N1,82.5%
11,CC(C)OC(=O)[C@H](C)NP(=O)(Oc1ccccc1)C1CCCN(O)C1=O (some centres not stated),89.6%
12,CCCCCCC(=O)NC1=C(N2CC2)C(=O)C(NC(=O)CCCCCC)=C(N2CC2)C1=O,33.6%
13,COc1ccc(/C=C\c2cc(OC)c(OC)c(OC)c2)cc1NS(=O)(=O)c1ccc(Cl)cc1,75.3%
14,CC[C@H](C)[C@H](NC(=O)[C@H]1CCCCN1C)C(=O)N(C)[C@H](CC(=O)c1nc(C(=O)N[C@@H](Cc2ccccc2)C[C@H](C)C(=O)O)cs1)C(C)C,93.2%
15,C[C@]12C[C@@H](CO)[C@H](O)C[C@@H]1CC[C@@H]1[C@@H]2CC[C@]2(C)[C@@H](O)CC[C@@H]12,102%
16,[Cl][Hg][c]1cc[c]([Hg][Cl])o1,63.5%
17,NC(=S)c1cn(C2OC(CO)C(O)C2O)c2ncnc(N)c12 (configuration not stated),-38.8% (active)
18,COC(=O)CC[C@H](Cc1ccccc1)NC(=O)c1csc([C@@H](C[C@H](C(C)C)N(C)C(=O)[C@@H](NC(=O)[C@H]2CCCCN2C)C(C)C)OC(C)=O)n1,51%
